From PubChem BioAssay (EPA / NIEHS)
Several values for one entry are separate records, joined by “and”; a condition that tells them apart may be missing. Identical values can stand only once. A structure can be active in one record and inactive in another. Activity calls are given as the source filed them. How the source made its calls: active means hit-call score of the fitted dose curve at least 0.9, where 1 is the maximum; inactive means score below 0.9.

How the values were obtained:
[1] = molecular target: Bile acid receptor (Homo sapiens) (UniProt Q96RI1); assay: ATG_IR1_CIS: Attagene CIS-FACTORIAL HepG2 Assay for human Nuclear Receptor Subfamily 1 Group H Member 4 (NR1H4), IR1 submotif (AID 2282946); details: IR1 reporter transcription, actives raise or lower the signal
Bile acid receptor (Homo sapiens), sequence (Q96RI1 whole entry, looked up): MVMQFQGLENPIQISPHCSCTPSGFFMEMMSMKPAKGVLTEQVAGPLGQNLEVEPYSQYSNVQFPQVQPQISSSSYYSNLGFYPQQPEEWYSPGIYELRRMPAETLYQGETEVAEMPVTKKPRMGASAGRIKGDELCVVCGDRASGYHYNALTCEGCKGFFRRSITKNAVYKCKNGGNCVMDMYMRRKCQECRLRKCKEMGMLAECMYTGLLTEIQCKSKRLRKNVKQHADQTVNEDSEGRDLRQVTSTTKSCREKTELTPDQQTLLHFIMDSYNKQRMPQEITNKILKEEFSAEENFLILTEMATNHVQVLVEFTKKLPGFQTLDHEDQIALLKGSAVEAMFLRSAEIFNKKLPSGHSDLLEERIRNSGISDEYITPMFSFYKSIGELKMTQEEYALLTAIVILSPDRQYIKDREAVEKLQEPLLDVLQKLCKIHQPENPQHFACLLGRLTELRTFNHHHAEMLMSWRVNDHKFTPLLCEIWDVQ
In short: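 Fluorescence of capillary-separated, HpaI-digested RT-PCR reporter products gave IR1-element mRNA induction in HepG2 cells 24 h after dosing. Endogenous transcription factors drove the cis-regulated reporters; activity was fitted bidirectionally against DMSO.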

[2] = ATG_GRE_CIS: Attagene CIS-FACTORIAL HepG2 Assay for human Glucocorticoid Response Elements (GRE) (AID 2282947); details: HepG2 GRE cis-reporter, Attagene multiplex mRNA; actives raise or lower the signal
In short: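 Read-out: fluorescent reporter-transcript fragments separated by capillary electrophoresis after RT-PCR. Transiently transfected HepG2 cells carrying cis-element-driven reporter units were dosed for 24 h; gain or loss of signal fitted against DMSO control.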

[3] = ATG_ISRE_CIS: Attagene CIS-FACTORIAL HepG2 Assay for human Interferon Regulatory Factor 1 (IRF1) binding to an Interferon-Stimulated Response Element (ISRE) (AID 2282948); details: HepG2 ISRE cis-reporter (Attagene), mRNA transcription readout; actives raise or lower the signal
In short: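 Read-out: fluorescent RT-PCR products resolved by capillary electrophoresis, reporting endogenous transcription factor activity via ISRE-driven reporter mRNA in transfected HepG2 cells dosed for 24 h; gain or loss fitted relative to DMSO.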

[4] = ATG_M_06_CIS: Attagene CIS-FACTORIAL HepG2 Assay for M06 Transcription Factor (Internal Marker) (AID 2282950); details: HepG2 Attagene CIS-FACTORIAL M06 internal marker reporter; actives raise or lower the signal
In short: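 Serves as a background control readout. Transfected HepG2 exposed to compounds for 24 h, then reporter transcripts quantified by fluorescent RT-PCR and capillary electrophoresis. Both directions fitted against DMSO baseline.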

[5] = molecular target: Hypoxia-inducible factor 1-alpha (Homo sapiens) (UniProt Q16665); assay: ATG_HIF1a_CIS: Attagene CIS-FACTORIAL HepG2 Assay for human Hypoxia Inducible Factor 1 (HIF1A) (AID 2282951); details: HepG2 Attagene cis-factorial HIF1a reporter transcription; actives raise or lower the signal
Hypoxia-inducible factor 1-alpha (Homo sapiens), sequence (Q16665 whole entry, looked up): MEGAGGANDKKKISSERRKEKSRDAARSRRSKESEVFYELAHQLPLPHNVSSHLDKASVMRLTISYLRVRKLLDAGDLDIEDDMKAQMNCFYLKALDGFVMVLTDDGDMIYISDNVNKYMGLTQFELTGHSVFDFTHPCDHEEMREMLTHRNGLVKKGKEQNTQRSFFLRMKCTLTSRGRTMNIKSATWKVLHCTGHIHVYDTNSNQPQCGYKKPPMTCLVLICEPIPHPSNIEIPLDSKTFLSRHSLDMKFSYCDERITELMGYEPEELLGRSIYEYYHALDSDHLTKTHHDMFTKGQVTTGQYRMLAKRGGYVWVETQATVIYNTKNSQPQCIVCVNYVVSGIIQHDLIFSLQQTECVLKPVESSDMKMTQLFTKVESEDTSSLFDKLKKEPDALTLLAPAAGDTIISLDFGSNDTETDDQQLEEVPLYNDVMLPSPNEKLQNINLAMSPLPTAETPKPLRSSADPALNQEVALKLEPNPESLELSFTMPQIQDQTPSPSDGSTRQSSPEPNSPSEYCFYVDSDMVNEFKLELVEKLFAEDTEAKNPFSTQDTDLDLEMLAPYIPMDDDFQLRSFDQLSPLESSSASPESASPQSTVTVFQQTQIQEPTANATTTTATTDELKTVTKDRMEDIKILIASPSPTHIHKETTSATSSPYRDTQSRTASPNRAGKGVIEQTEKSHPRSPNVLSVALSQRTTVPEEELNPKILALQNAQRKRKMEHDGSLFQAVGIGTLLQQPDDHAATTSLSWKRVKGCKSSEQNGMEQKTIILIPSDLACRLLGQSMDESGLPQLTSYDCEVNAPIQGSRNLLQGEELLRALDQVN
In short: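 Activity is fitted in both directions relative to DMSO. Reporter transcripts are read by RT-PCR, fluorescent primer extension and capillary electrophoresis after 24 h chemical treatment. The cells are HepG2 carrying transiently transfected cis-element-driven reporter units responding to endogenous factors.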

[6] = molecular target: Hepatocyte nuclear factor 6 (Homo sapiens) (UniProt Q9UBC0); assay: ATG_HNF6_CIS: Attagene CIS-FACTORIAL HepG2 Assay for human Hepatocyte Nuclear Factor 6 (HNF6) (AID 2282952); details: HepG2 Attagene cis-factorial HNF6 reporter transcription; actives raise or lower the signal
Hepatocyte nuclear factor 6 (Homo sapiens), sequence (Q9UBC0 whole entry, looked up, the tested form may be a part): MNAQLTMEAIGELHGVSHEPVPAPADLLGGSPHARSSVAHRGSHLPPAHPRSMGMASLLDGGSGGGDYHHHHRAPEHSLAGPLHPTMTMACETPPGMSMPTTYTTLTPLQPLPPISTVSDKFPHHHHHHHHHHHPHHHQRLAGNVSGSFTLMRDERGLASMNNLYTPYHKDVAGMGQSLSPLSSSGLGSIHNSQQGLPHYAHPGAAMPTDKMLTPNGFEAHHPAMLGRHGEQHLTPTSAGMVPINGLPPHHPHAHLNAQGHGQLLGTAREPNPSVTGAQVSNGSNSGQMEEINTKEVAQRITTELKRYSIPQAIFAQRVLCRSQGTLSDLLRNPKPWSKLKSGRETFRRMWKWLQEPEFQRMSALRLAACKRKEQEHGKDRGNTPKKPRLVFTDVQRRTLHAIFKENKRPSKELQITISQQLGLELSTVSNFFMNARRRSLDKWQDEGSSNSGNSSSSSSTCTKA
In short: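 Twenty-four-hour chemical treatment of reporter-transfected HepG2 cells precedes RNA isolation, DNase-treated reverse transcription and PCR of reporter sequences. Labelled fragments are sized by capillary electrophoresis and fitted bidirectionally versus DMSO.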

[7] = ATG_MRE_CIS: Attagene CIS-FACTORIAL HepG2 Assay for human Metal Responsive Element (MRE) (AID 2282954); details: HepG2 MRE cis-reporter transcription, Attagene multiplex; actives raise or lower the signal
In short: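 RT-PCR/capillary electrophoresis readout of reporter mRNA, 24 h post-dosing, in HepG2 cells transfected with multiplexed cis-regulated reporter constructs. Gain or loss of signal fitted bidirectionally against DMSO baseline.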

[8] = ATG_PBREM_CIS: Attagene CIS-FACTORIAL HepG2 Assay for human Phenobarbital-responsive Enhancer Module (PBREM) (AID 2282955); details: HepG2 PBREM cis-reporter, Attagene multiplexed transcription; actives raise or lower the signal
In short: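 Endogenous transcription factor activity was read from reporter transcripts in transiently transfected human HepG2 liver cells after 24 h dosing. RT-PCR products were fluorescently labelled, HpaI-cut and sized by capillary electrophoresis; activity fitted bidirectionally against DMSO baseline.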

[9] = molecular target: Paired box protein Pax-6 (Homo sapiens) (UniProt P26367); assay: ATG_Pax6_CIS: Attagene CIS-FACTORIAL HepG2 Assay for human Paired Box 6 (PAX6) (AID 2282956); details: HepG2 CIS-FACTORIAL PAX6 reporter transcription, RNA readout; actives raise or lower the signal
Paired box protein Pax-6 (Homo sapiens), sequence (P26367 whole entry, looked up): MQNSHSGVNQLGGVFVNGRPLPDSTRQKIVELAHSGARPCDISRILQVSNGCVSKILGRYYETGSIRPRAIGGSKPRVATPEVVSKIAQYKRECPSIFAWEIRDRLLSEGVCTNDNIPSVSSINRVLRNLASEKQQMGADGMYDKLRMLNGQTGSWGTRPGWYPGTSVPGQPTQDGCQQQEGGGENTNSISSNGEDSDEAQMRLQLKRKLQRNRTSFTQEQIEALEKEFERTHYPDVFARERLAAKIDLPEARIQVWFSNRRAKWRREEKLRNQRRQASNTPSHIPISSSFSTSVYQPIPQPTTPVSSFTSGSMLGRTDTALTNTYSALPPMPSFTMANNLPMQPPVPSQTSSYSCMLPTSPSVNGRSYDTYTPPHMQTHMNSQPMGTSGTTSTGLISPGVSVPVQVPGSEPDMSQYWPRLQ
In short: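 Readout: reporter transcript fluorescence after RT-PCR and capillary electrophoresis. Cells: HepG2, transiently transfected with cis-regulated MRTUs. Exposure 24 h. Gain or loss of signal fitted bidirectionally relative to DMSO.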

[10] = ATG_PXRE_CIS: Attagene CIS-FACTORIAL HepG2 Assay for human Pregnane X Receptor Element (PXRE) (AID 2282957); details: HepG2 Attagene CIS-FACTORIAL PXRE reporter, mRNA; actives raise or lower the signal
In short: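 Bidirectional activity, baselined to DMSO, derived from reporter mRNA fluorescence (RT-PCR plus capillary electrophoresis) in HepG2 cells bearing cis-promoter reporter units, 24 h exposure.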

[11] = ATG_PPRE_CIS: Attagene CIS-FACTORIAL HepG2 Assay for human Peroxisome Proliferator-activated Response Element (PPRE) (AID 2282958); details: HepG2 PPRE cis-element reporter, Attagene transcription factor profiling; actives raise or lower the signal
In short: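 Endogenous PPRE-driven transcription is measured in HepG2 cells carrying transfected multi-reporter constructs. Reporter transcripts are quantified by RT-PCR, HpaI digestion and capillary electrophoresis 24 h after dosing. DMSO baseline, bidirectional fit.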

[12] = ATG_RORE_CIS: Attagene CIS-FACTORIAL HepG2 Assay for human RAR-related Orphan Receptor Element (RORE) (AID 2282959); details: HepG2 Attagene cis-factorial RORE reporter, mRNA; actives raise or lower the signal
In short: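 RORE reporter transcripts reflecting endogenous factor activity were read after 24 h compound exposure of transfected HepG2 cells, using reverse transcription, PCR, fluorescent labelling and capillary electrophoresis sizing. Gain or loss fitted against DMSO.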

[13] = ATG_Sox_CIS: Attagene CIS-FACTORIAL HepG2 Assay for human SRY-box transcription factor (SOX) (AID 2282960); details: HepG2 Attagene cis-factorial SOX reporter, mRNA; actives raise or lower the signal
In short: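 Reporter transcripts, measured by RT-PCR and capillary electrophoresis of labelled fragments, report endogenous SOX transcription factor activity. Transiently transfected human HepG2 cells receive chemical for 24 h; changes in either direction are fitted relative to DMSO.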

[14] = molecular target: Transcription factor Sp1 (Homo sapiens) (UniProt P08047); assay: ATG_Sp1_CIS: Attagene CIS-FACTORIAL HepG2 Assay for human Specificity Protein 1 (Sp1) (AID 2282961); details: HepG2 Sp1 cis-reporter transcription, actives raise or lower the signal
Transcription factor Sp1 (Homo sapiens), sequence (P08047 whole entry, looked up): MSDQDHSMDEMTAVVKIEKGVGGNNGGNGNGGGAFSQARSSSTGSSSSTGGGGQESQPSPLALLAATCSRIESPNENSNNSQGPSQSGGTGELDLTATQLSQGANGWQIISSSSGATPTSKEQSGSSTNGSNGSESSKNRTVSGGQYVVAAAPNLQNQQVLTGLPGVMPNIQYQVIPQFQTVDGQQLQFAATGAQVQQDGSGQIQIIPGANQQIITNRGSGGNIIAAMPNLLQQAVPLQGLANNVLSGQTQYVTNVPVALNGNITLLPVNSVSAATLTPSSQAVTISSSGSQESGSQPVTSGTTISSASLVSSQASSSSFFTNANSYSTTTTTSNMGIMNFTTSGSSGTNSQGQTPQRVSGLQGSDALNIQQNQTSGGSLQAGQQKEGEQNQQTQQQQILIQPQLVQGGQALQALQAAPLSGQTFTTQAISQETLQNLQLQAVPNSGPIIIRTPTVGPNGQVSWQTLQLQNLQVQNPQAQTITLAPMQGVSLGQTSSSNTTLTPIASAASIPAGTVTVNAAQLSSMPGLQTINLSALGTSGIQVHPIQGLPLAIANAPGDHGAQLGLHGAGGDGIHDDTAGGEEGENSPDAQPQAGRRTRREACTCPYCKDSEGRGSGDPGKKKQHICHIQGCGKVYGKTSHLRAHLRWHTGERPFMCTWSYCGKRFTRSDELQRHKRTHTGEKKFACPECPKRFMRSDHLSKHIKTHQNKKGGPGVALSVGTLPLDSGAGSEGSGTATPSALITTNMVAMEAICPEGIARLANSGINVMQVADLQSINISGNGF
In short: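 Read-out is reporter transcript level, measured by RT-PCR and fluorescent capillary electrophoresis after 24 h chemical treatment. System: transiently transfected HepG2 cells reporting endogenous transcription factor activity; gain or loss fitted against DMSO baseline.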

[15] = ATG_SREBP_CIS: Attagene CIS-FACTORIAL HepG2 Assay for human Sterol Regulatory Element Binding (SREBP) (AID 2282962); details: HepG2 Attagene cis-factorial SREBP reporter, mRNA; actives raise or lower the signal
In short: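 Readout: fluorescent reporter-transcript peaks resolved by capillary electrophoresis after RT-PCR. Cells were human HepG2 carrying transfected cis-promoter reporter constructs, dosed for 24 h. Gain or loss of signal was fitted against DMSO controls.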

[16] = molecular target: Signal transducer and activator of transcription 3 (Homo sapiens) (UniProt P40763); assay: ATG_STAT3_CIS: Attagene CIS-FACTORIAL HepG2 Assay for human Signal Transducer and Activator of Transcription 3 (STAT3) (AID 2282963); details: HepG2, Attagene cis-factorial STAT3 reporter transcription; actives raise or lower the signal
Signal transducer and activator of transcription 3 (Homo sapiens), sequence (P40763 whole entry, looked up, the tested form may be a part): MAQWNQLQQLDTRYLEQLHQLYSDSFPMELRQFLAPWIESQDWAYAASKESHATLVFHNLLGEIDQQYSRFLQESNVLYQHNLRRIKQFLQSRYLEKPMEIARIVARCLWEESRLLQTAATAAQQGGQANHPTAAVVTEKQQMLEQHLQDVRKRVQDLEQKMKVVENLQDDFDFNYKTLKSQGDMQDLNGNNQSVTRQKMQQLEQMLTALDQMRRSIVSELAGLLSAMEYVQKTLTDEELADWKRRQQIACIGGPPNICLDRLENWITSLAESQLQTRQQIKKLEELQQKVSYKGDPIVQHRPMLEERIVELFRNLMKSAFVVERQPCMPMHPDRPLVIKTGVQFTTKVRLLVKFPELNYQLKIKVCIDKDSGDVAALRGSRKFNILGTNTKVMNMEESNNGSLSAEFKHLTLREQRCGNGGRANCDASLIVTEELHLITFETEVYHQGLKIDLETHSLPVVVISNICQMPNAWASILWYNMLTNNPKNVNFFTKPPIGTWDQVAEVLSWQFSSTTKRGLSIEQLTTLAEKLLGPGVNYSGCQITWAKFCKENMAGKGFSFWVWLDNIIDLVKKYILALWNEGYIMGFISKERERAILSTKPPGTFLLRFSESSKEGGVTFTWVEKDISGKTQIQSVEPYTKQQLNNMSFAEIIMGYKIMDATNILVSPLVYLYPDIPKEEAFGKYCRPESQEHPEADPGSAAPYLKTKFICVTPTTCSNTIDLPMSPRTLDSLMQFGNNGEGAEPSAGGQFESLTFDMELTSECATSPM
In short: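 Readout: fluorescent reporter mRNA fragments resolved by capillary electrophoresis. Setup: HepG2 transfected with MRTUs reporting endogenous transcription-factor activity, dosed 24 h. Gain or loss of signal fitted bidirectionally against DMSO control.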

[17] = ATG_TCF_b_cat_CIS: Attagene CIS-FACTORIAL HepG2 Assay for human T-Cell-Factor with beta-catenin (TCF/b-cat) (AID 2282965); details: HepG2 TCF/beta-catenin cis-reporter transcription, actives raise or lower the signal
In short: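 HepG2 cells transiently transfected with cis-promoter-driven multiplexed reporter units; reporter mRNA measured 24 h after dosing by RT-PCR, FAM labelling, HpaI digestion and capillary electrophoresis. Bidirectional fitting relative to DMSO baseline.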

[18] = ATG_M_32_CIS: Attagene CIS-FACTORIAL HepG2 Assay for M32 Transcription Factor (Internal Marker) (AID 2282949); details: HepG2 Attagene cis-factorial M32 reporter, mRNA; actives raise or lower the signal;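 further: background control marker of the multiplexed CIS panel rather than a real target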
In short: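 Using DMSO as baseline, bidirectional curve fits were applied to reporter mRNA signals. These came from transiently transfected HepG2 cells exposed for 24 h, with RNA analysed by RT-PCR, FAM primer extension, HpaI digestion and CE.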

[19] = ATG_TA_CIS: Attagene CIS-FACTORIAL HepG2 Assay for human TA Basal Promoter (AID 2282964); details: HepG2 Attagene CIS-factorial TA basal promoter reporter; actives raise or lower the signal
In short: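 Background-control readout: TA basal promoter reporter mRNA, fitted in both directions relative to DMSO. Measured by RT-PCR and capillary electrophoresis 24 hours after treating HepG2 human liver cells transiently carrying multiplexed cis-regulated reporter constructs.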

[20] = molecular target: Heat shock factor protein 1 (Homo sapiens) (UniProt Q00613); assay: ATG_HSE_CIS: Attagene CIS-FACTORIAL HepG2 Assay for human Heat Shock Transcription Factor 1 (HSE) (AID 2282953); details: HepG2 HSE cis-reporter, Attagene RNA transcription; actives raise or lower the signal
Heat shock factor protein 1 (Homo sapiens), sequence (Q00613 whole entry, looked up): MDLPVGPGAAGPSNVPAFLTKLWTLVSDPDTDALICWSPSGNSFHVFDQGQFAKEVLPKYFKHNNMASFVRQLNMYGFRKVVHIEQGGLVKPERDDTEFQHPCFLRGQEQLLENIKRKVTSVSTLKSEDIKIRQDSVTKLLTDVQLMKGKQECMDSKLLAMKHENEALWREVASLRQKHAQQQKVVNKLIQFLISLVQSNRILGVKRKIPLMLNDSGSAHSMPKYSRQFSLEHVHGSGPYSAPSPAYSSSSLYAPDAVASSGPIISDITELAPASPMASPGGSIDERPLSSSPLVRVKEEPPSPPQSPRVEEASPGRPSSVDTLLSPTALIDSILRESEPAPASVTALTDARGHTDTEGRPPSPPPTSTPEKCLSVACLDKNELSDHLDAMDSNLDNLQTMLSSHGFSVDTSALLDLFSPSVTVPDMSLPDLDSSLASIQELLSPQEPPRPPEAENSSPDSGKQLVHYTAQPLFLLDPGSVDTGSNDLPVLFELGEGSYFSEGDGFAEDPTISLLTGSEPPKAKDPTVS
In short: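 Endogenous transcription factor activity in transiently transfected HepG2, read as reporter mRNA by RT-PCR with fluorescent capillary electrophoresis after 24 h. Gain or loss of signal fitted versus DMSO baseline.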

Measured: AC50

CCCCc1ccccc1
active: [5] 59.2 µM
not listed: [18] | [19] | [20]
inactive: all other assays above

O=C(O)CF
inactive: [3] | [18] | [4] | [5] | [6] | [7] | [9] | [10] | [12] | [13] | [14] | [16] | [19]
active: [10] 100 µM

CN(C)C(=O)Cl
not listed: [1] | [17] | [18]
inactive: all other assays above

ClC(Cl)(Cl)c1ccccc1
active: [10] 62.9 µM
not listed: [11] | [15] | [18] | [19]
inactive: all other assays above

CCCCOCCOP(=O)(OCCOCCCC)OCCOCCCC
active: [3] 24.7 µM | [10] 1.04 µM and 62.9 µM
inactive: [2] | [3] | [18] | [4] | [5] | [6] | [20] | [7] | [8] | [9] | [12] | [13] | [14] | [15] | [16] | [19]

c1cc2c3c(cccc3c1)CC2
not listed: [1] | [11] | [15] | [17] | [18]
inactive: all other assays above

CCC(C)(C)c1ccc(O)cc1
active: [1] 33.4 µM | [5] 33.4 µM | [10] 9.13 µM | [15] 20 µM
not listed: [8] | [11] | [17] | [18]
inactive: all other assays above

CCOP(=S)(OCC)SCSCC
active: [7] 151 µM | [10] 11.7 µM
not listed: [8] | [11] | [12] | [15] | [18] | [19]
inactive: all other assays above
